# Reference: PubChem BioAssay (Tox21)
# Results filed as inconclusive are left out. Entries that show only a call come without a potency. The source made the active and inactive calls. Unless noted, calls follow the shape of the dose curve; as a rule, active = well fitted curve in the direction sought with a large enough effect in the repeat runs; inconclusive = weak or mixed curves; inactive = no such curve, though single readings can be large; an effect the other way counts as inactive or inconclusive.
# What was measured:
# [1] = qHTS assay to identify small molecule antagonists of the thyroid receptor (TR) signaling pathway - cell viability counter screen (AID 743064); also: nearly all actives have a fitted effect of over 50% in size; also: potency is read from the fitted curve at half-maximal effect
# In short: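 GH3.TRE-Luc cells, 4 h pre-plating; cpd + T3 1 nM final; 37 °C 23.5 h; CellTiter-Fluor 30 min; fluorescence read.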
# [2] = qHTS assay to identify small molecule antagonists of the thyroid receptor (TR) signaling pathway (AID 743065); also: nearly all actives have a fitted effect of over 55% in size; also: potency is read from the fitted curve at half-maximal effect
# In short: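 GH3.TRE-Luc rat pituitary cells (two TREs driving luciferase) were dosed with compound, then stimulated with 1 nM T3 (final) for 23.5 h at 37 C. ONE-Glo luminescence was the read-out, with CellTiter-Fluor fluorescence as the cytotoxicity counter-screen.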
# [3] = tested on: thyroid hormone receptor (rat, GH3 cells); experiment: qHTS assay to identify small molecule agonists of the thyroid receptor (TR) signaling pathway (AID 743066; calls by dose curve)
# [4] = qHTS assay to identify small molecule antagonists of the estrogen receptor alpha (ER-alpha) signaling pathway - cell viability counter screen (AID 743074; calls by dose curve; also: nearly all actives have a fitted effect of over 45% in size; also: potency is read from the fitted curve at half-maximal effect)
# [5] = qHTS assay to identify small molecule antagonists of the estrogen receptor alpha (ER-alpha) signaling pathway using the BG1 cell line - cell viability counter screen (AID 743081);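 also: compound given together with 17beta-estradiol as the ER stimulus; nearly all actives have a fitted effect of over 45% in size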
# Aromatase (Homo sapiens) = Aromatase (Homo sapiens) (UniProt P11511); experiment: qHTS assay to identify aromatase inhibitors (AID 743083); also: nearly all actives have a fitted effect of over 55% in size; also: potency is read from the fitted curve at half-maximal effect
# Sequence of Aromatase (Homo sapiens) (P11511 whole entry, looked up): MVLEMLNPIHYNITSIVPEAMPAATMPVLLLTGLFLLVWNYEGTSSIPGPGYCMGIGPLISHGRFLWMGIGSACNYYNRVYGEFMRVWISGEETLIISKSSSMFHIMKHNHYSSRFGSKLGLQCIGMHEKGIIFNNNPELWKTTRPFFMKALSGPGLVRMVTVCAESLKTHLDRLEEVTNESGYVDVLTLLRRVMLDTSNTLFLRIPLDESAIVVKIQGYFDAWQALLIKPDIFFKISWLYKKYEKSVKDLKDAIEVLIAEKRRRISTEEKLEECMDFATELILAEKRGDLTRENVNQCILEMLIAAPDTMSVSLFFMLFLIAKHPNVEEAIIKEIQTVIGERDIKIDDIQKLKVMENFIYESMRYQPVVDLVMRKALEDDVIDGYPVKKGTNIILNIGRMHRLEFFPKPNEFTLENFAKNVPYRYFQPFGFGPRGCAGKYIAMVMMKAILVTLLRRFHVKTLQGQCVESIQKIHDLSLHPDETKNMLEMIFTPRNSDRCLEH
# [6] = qHTS assay to identify aromatase inhibitors - cell viability counter screen (AID 743084);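 also: cells stimulated with testosterone during compound exposure; nearly all actives have a fitted effect of over 55% in size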; also: potency is read from the fitted curve at half-maximal effect
# [7] = biological target: Aryl hydrocarbon receptor (Homo sapiens) (UniProt P35869); experiment: qHTS assay to identify small molecule that activate the aryl hydrocarbon receptor (AhR) signaling pathway (AID 743085);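 also: HG2L7.5c1 human HepG2 liver cells with stably integrated DRE-driven firefly reporter; nearly all actives have a fitted effect of over 15% in size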
# Sequence of Aryl hydrocarbon receptor (Homo sapiens) (P35869 whole entry, looked up): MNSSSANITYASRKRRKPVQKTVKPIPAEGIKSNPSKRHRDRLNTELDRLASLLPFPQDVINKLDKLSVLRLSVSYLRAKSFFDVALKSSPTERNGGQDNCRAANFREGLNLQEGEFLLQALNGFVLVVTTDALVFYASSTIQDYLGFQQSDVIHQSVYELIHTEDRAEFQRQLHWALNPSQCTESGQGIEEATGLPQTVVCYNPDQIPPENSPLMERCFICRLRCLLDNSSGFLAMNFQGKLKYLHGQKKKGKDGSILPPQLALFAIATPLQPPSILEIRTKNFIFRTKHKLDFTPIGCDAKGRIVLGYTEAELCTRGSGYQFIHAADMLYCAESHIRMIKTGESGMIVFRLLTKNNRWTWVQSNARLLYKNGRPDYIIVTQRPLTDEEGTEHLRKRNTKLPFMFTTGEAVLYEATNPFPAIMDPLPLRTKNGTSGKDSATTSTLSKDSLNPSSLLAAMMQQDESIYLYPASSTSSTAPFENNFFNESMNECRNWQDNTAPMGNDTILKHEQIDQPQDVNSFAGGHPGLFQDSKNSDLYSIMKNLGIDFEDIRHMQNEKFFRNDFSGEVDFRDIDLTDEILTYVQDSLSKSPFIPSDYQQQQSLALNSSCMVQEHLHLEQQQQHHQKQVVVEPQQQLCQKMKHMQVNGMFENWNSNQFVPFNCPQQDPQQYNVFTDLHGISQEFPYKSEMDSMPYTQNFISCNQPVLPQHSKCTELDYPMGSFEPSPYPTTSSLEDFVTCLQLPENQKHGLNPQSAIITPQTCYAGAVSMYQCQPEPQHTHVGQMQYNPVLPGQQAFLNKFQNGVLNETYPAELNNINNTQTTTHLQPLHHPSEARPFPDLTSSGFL
# In short: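 Luminescence read-out: ONE-Glo reagent, 30 min at room temperature, in HG2L7.5c1 HepG2 reporter cells treated 24 h at 37C. Viability was measured beforehand by CellTiter-Fluor fluorescence after 30 min at 37C.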
# [8] = qHTS assay to identify small molecule that activate the aryl hydrocarbon receptor (AhR) signaling pathway - cell viability counter screen (AID 743086);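 also: HepG2 liver cells carrying the AhR DRE luciferase reporter; nearly all actives have a fitted effect of over 45% in size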
# In short: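 HepG2-AhR-luc (HG2L7.5c1) cells, 4000/well, treated 24 h at 37 C with compound; viability measured as CellTiter-Fluor fluorescence after 30 min in the same wells as the luciferase read.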
# [9] = qHTS assay to identify small molecule antagonists of the peroxisome proliferator-activated receptor gamma (PPARg) signaling pathway - cell viability counter screen (AID 743194); also: nearly all actives have a fitted effect of over 55% in size; also: potency is read from the fitted curve at half-maximal effect
# In short: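 Cytotoxicity counter screen in PPARg-bla HEK293H cells, same wells as reporter assay. Compounds plus 50 nM rosiglitazone (final) for 17 h at 37 C, then viability read by CellTiter-Glo luminescence.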
# [10] = qHTS assay for small molecule activators of the heat shock response signaling pathway - cell viability counter screen (AID 743209); also: nearly all actives have a fitted effect of over 50% in size; also: potency is read from the fitted curve at half-maximal effect
# In short: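 HSE-bla HeLa; 1500 cells/well; overnight 37 C, 5% CO2; compound 5 h 37 C; LiveBLAzer B/G substrate 2.5 h RT; CellTiter-Glo 30 min RT; luminescence.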
# [11] = biological target: Peroxisome proliferator-activated receptor gamma (Homo sapiens) (UniProt P37231); experiment: qHTS assay to identify small molecule agonists of the peroxisome proliferator-activated receptor gamma (PPARg) signaling pathway (AID 743094; active = well fitted activation curve with a large enough effect in the signal ratio in the repeat runs, not every such curve was filed as active; the % refers to the signal ratio)
# Sequence of Peroxisome proliferator-activated receptor gamma (Homo sapiens) (P37231 whole entry, looked up): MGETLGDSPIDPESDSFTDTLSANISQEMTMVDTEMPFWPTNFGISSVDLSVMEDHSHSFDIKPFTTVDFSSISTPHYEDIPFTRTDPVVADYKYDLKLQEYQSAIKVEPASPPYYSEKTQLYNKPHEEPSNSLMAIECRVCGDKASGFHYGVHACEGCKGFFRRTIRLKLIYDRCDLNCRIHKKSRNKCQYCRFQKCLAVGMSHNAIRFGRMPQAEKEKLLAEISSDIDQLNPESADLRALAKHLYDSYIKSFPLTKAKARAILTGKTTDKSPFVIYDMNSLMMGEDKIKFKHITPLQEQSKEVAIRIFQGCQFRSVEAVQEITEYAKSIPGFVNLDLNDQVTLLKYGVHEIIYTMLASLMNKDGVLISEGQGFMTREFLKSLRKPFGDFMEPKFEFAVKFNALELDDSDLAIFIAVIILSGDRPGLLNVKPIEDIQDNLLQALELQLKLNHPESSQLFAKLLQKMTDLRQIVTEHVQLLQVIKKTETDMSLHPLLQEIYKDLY
# In short: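 HEK293H PPARg-bla cells, 5 h settle at 37C/5% CO2; compound (DMSO) 17 h, 37C; B/G FRET substrate 1 h RT; fluorescence intensity read-out. qHTS format.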
# [12] = qHTS assay for small molecule agonists of the antioxidant response element (ARE) signaling pathway (AID 743202; active = well fitted activation curve with a large enough effect in the signal ratio in the repeat runs, not every such curve was filed as active; the % refers to the signal ratio; also: potency is read from the fitted curve at half-maximal effect)
# In short: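 HepG2 ARE-bla cells; 16 h treatment at 37 C; FRET-based beta-lactamase fluorescence read after 2 h substrate incubation at room temperature.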
# [13] = qHTS assay for small molecule agonists of the antioxidant response element (ARE) signaling pathway - cell viability counter screen (AID 743203; calls by dose curve; also: nearly all actives have a fitted effect of over 55% in size)
# In short: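 Luminescence read-out (CellTiter-Glo, 30 min at room temperature) measured cell viability in the same wells as the ARE beta-lactamase reporter. HepG2 ARE-bla cells were treated with compounds for 16 hrs at 37C/5% CO2.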
# [14] = qHTS assay for small molecule activators of the heat shock response signaling pathway (AID 743210; active = well fitted activation curve with a large enough effect in the signal ratio in the repeat runs, with a control signal flat, not every such curve was filed as active; the % refers to the signal ratio;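 also: HeLa cells with beta-lactamase reporter driven by heat shock elements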)
# In short: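 Following overnight attachment, HSE-bla HeLa cells received test compounds for 5 h at 37 C; beta-lactamase activity was then detected via FRET substrate fluorescence.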
# [15] = biological target: Estrogen receptor (Homo sapiens) (UniProt P03372); experiment: qHTS assay to identify small molecule agonists of the estrogen receptor alpha (ER-alpha) signaling pathway (AID 743075; calls by dose curve)
# Sequence of Estrogen receptor (Homo sapiens) (P03372 whole entry, looked up): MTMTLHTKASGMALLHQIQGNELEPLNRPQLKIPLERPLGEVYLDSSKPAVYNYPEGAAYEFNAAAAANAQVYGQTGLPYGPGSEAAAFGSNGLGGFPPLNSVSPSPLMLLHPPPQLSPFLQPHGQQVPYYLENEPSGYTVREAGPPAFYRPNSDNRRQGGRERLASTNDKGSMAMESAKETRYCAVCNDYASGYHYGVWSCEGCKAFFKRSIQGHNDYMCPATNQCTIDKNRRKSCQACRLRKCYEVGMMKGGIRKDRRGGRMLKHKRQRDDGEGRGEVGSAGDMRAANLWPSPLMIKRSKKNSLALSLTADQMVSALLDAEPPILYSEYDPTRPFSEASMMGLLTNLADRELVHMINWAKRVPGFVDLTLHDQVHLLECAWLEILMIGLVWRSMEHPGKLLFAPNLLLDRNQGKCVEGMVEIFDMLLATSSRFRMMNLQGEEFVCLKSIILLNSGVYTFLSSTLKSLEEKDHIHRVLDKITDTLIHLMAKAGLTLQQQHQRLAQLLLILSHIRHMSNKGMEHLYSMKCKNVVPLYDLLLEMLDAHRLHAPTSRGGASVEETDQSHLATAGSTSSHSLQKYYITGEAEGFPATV
# [16] = qHTS assay to identify small molecule antagonists of the estrogen receptor alpha (ER-alpha) signaling pathway using the BG1 cell line (AID 743080; calls by dose curve;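 also: BG1 cells stimulated with 17beta-estradiol alongside compound; nearly all actives have a fitted effect of over 25% in size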; also: potency is read from the fitted curve at half-maximal effect)
# In short: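 BG1Luc4E2, endogenous ER-alpha, 4xERE-luc; 5 d charcoal-stripped FBS, phenol red free; 24 h plating; cpd + 17beta-estradiol 21.5 h, 37 C/5% CO2; CellTiter-Fluor viability 30 min, then ONE-Glo luciferase 30 min RT.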
# [17] = biological target: Peroxisome proliferator-activated receptor gamma (Homo sapiens) (UniProt P37231); experiment: qHTS assay to identify small molecule antagonists of the peroxisome proliferator-activated receptor gamma (PPARg) signaling pathway (AID 743191; calls by dose curve; also: nearly all actives have a fitted effect of over 30% in size)
# In short: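 GeneBLAzer PPARg UAS-bla HEK293H cells, 5 h post-plating, exposed to compounds 17 h at 37C. LiveBLAzer B/G FRET substrate added for 1 h at room temperature; beta-lactamase reporter read by fluorescence intensity.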
# [18] = biological target: Estrogen receptor (Homo sapiens) (UniProt P03372); experiment: qHTS assay to identify small molecule antagonists of the estrogen receptor alpha (ER-alpha) signaling pathway (AID 743069; active = well fitted curve in the direction sought with a large enough effect in the signal ratio in the repeat runs, not every such curve was filed as active; the % refers to the signal ratio)
# In short: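 In this cell-based reporter format, GripTite HEK293 cells harbouring ER-alpha-UAS-bla were grown overnight with 2% charcoal-stripped FBS, dosed with DMSO-dissolved compounds, then challenged with 17beta-estradiol. After 18 hr at 37C, beta-lactamase activity was detected by FRET fluorescence.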
# [19] = biological target: Estrogen receptor (Homo sapiens) (UniProt P03372); experiment: qHTS assay to identify small molecule agonists of the estrogen receptor alpha (ER-alpha) signaling pathway using the BG1 cell line (AID 743079); settings: BG1Luc4E2 cells, ERE-luciferase agonist, 22 h; activation: at 70.3 µM (top of the series); also: potency is read from the fitted curve at half-maximal effect; nearly all actives have a fitted effect of over 20% in size
Structure (SMILES),Potency [1],Potency [2],outcome [3],Potency [4],Potency [5],Potency (Aromatase (Homo sapiens)),Potency [6],Potency [7],Potency [8],Potency [9],Potency [10],Potency [11],Potency [12],Potency [13],Potency [14],Potency [15],Potency [16],Potency [17],Potency [18],Potency [19]
CCCCCCCCCCCCCCN(CCO)CCO,19.3 µM (active),17.2 µM (active),inactive,54.9 µM (active),inactive,27.3 µM (active),43.3 µM (active),inactive,inactive,43.6 µM (active),24.5 µM (active),,,,,,,,,
CC1(C)[C@@H](OC(=O)CCC(=O)O)CC[C@]2(C)[C@H]3C(=O)C=C4[C@@H]5C[C@@](C)(C(=O)O)CC[C@]5(C)CC[C@@]4(C)[C@]3(C)CC[C@@H]12,inactive,inactive,inactive,inactive,inactive,inactive,inactive,,inactive,inactive,,inactive,26.6 µM (active),inactive,inactive,,,,,
C[C@@H](O[C@H]1OCCN(Cc2n[nH]c(=O)[nH]2)[C@H]1c1ccc(F)cc1)c1cc(C(F)(F)F)cc(C(F)(F)F)c1,13.3 µM (active),10.6 µM (active),,,inactive,29.8 µM (active),,,,,29.8 µM (active),inactive,,,,,,,,
CC1(CN2CCC(n3c(=O)[nH]c4ccccc43)CC2)OCc2ccccc2-n2cccc21 (stereo unspecified),29.8 µM (active),26.6 µM (active),,inactive,inactive,,inactive,inactive,inactive,,inactive,,,,inactive,inactive,29.8 µM (active),,,
c1csc(SSc2cccs2)c1,inactive,inactive,inactive,inactive,inactive,inactive,inactive,,,inactive,,,inactive,inactive,,,,inactive,,
CC(=O)N/N=C/c1ccc([N+](=O)[O-])o1,18.8 µM (active),16.8 µM (active),,inactive,inactive,,,,,inactive,,inactive,,inactive,,inactive,inactive,,inactive,
CC(=O)c1ccc([N+](=O)[O-])cc1,inactive,inactive,inactive,inactive,inactive,inactive,inactive,,inactive,inactive,inactive,inactive,,inactive,inactive,,,inactive,,
CCCCCCNC(=O)n1cc(F)c(=O)[nH]c1=O,10.6 µM (active),2.66 µM (active),inactive,inactive,inactive,inactive,inactive,inactive,inactive,inactive,inactive,,,inactive,inactive,,,,,
O=c1cc(-c2ccccc2)oc2ccc3ccccc3c12,inactive,9.69 µM (active),inactive,,inactive,13.7 µM (active),inactive,,inactive,19.5 µM (active),24.5 µM (active),,,,,inactive,,inactive,,2.43 µM (active)
